# Results published in PMC5540273 (PLoS ONE, 2017).
# Values joined by “and” are separate entries in the source; they are usually repeats but may differ in a detail not shown here. Identical values can stand only once. Like-named read-outs stand apart in the source and are kept apart here.
# Experiments:
# PRKR = test system: T1, PRKR; conditions: concentration: 1 μM, replicates: in singlicate; n = 1
# T1 construct: gene EIF2AK2
# PRKX = conditions: concentration: 1 μM, replicates: in singlicate; n = 1
# PRP4 = conditions: concentration: 1 μM, replicates: in singlicate; n = 1
# PYK2 = test system: T2, PYK2; conditions: concentration: 1 μM, replicates: in singlicate; n = 1
# T2 construct: gene PTK2B
# QSK = conditions: concentration: 1 μM, replicates: in singlicate, n = 1
# RAF1 = conditions: concentration: 1 μM, replicates: in singlicate, n = 1
# RET = conditions: concentration: 1 μM, replicates: in singlicate, n = 1
# RIOK1 = conditions: concentration: 1 μM, replicates: in singlicate, n = 1
# RIOK2 = conditions: concentration: 1 μM, replicates: in singlicate, n = 1
# RIOK3 = conditions: concentration: 1 μM, replicates: in singlicate, n = 1
# RIPK1 = conditions: concentration: 1 μM, replicates: in singlicate, n = 1
# RIPK2 = conditions: concentration: 1 μM, replicates: in singlicate, n = 1
# RIPK4 = conditions: concentration: 1 μM, replicates: in singlicate, n = 1
# RIPK5 = conditions: concentration: 1 μM, replicates: in singlicate, n = 1
# ROCK1 = conditions: concentration: 1 μM, replicates: in singlicate, n = 1
# ROCK2 = conditions: concentration: 1 μM, replicates: in singlicate, n = 1
# ROS1 = conditions: concentration: 1 μM, replicates: in singlicate, n = 1
# [1] = test system: RPS6KA4(Kin.Dom.1-N-terminal); conditions: concentration: 1 μM, replicates: in singlicate, n = 1
# [2] = test system: RPS6KA4(Kin.Dom.2-C-terminal); conditions: concentration: 1 μM, replicates: in singlicate, n = 1
# [3] = test system: RPS6KA5(Kin.Dom.1-N-terminal); conditions: concentration: 1 μM, replicates: in singlicate; n = 1
# 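Further: KINOMEscan kinase panel screen.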
compound,measurement,setting,value
CNc1nccc(-c2c(-c3ccc(F)cc3)ncn2CCCN2CCOCC2)n1 [SB-222516],%Inh,PRKR,0%
same,%Inh,PRKX,0%
same,%Inh,PRP4,0%
same,%Inh,PYK2,4%
same,%Inh,QSK,19%
same,%Inh,RAF1,0%
same,%Inh,RET,7%
same,%Inh,RIOK1,25%
same,%Inh,RIOK2,0%
same,%Inh,RIOK3,24%
same,%Inh,RIPK1,9%
same,%Inh,RIPK2,0%
same,%Inh,RIPK4,33%
same,%Inh,RIPK5,0%
same,%Inh,ROCK1,4%
same,%Inh,ROCK2,0%
same,%Inh,ROS1,3%
same,%Inh,[1],27%
same,%Inh,[2],1%
same,%Inh,[3],8%
c1ccc(-c2ccc3c(-c4ccnc(Nc5ccc6c(c5)OCCO6)n4)cnn3n2)cc1 [GW818941],%Inh,PRKR,0%
same,%Inh,PRKX,1%
same,%Inh,PRP4,17%
same,%Inh,PYK2,8%
same,%Inh,QSK,0%
same,%Inh,RAF1,20%
same,%Inh,RET,1%
same,%Inh,RIOK1,37%
same,%Inh,RIOK2,15%
same,%Inh,RIOK3,12%
same,%Inh,RIPK1,3%
same,%Inh,RIPK2,9%
same,%Inh,RIPK4,0%
same,%Inh,RIPK5,0%
same,%Inh,ROCK1,28%
same,%Inh,ROCK2,10%
same,%Inh,ROS1,5%
same,%Inh,[1],33%
same,%Inh,[2],0%
same,%Inh,[3],10%
Cl.c1ccc(Cn2ncc3cc(Nc4ncnc5ccccc45)ccc32)cc1 [GW273749],%Inh,PRKR,0%
same,%Inh,PRKX,4%
same,%Inh,PRP4,15%
same,%Inh,PYK2,0%
same,%Inh,QSK,10%
same,%Inh,RAF1,16%
same,%Inh,RET,13%
same,%Inh,RIOK1,39%
same,%Inh,RIOK2,0%
same,%Inh,RIOK3,19%
same,%Inh,RIPK1,7%
same,%Inh,RIPK2,74%
same,%Inh,RIPK4,8%
same,%Inh,RIPK5,6%
same,%Inh,ROCK1,12%
same,%Inh,ROCK2,21%
same,%Inh,ROS1,10%
same,%Inh,[1],3%
same,%Inh,[2],0%
same,%Inh,[3],8%
CS(=O)(=O)CCNCc1ccc(-c2ccc3ncnc(Nc4ccc(OCc5ccccc5)c(Cl)c4)c3c2)o1.Cl [GW574783],%Inh,PRKR,0%
same,%Inh,PRKX,17%
same,%Inh,PRP4,12%
same,%Inh,PYK2,0%
same,%Inh,QSK,2%
same,%Inh,RAF1,19%
same,%Inh,RET,0%
same,%Inh,RIOK1,32%
same,%Inh,RIOK2,6%
same,%Inh,RIOK3,0%
same,%Inh,RIPK1,9%
same,%Inh,RIPK2,79%
same,%Inh,RIPK4,0%
same,%Inh,RIPK5,0%
same,%Inh,ROCK1,22%
same,%Inh,ROCK2,21%
same,%Inh,ROS1,0%
same,%Inh,[1],32%
same,%Inh,[2],0%
same,%Inh,[3],28%
Clc1cccc(-c2nc(Nc3ccncc3)c3ccccc3n2)c1 [GW873004],%Inh,PRKR,0%
same,%Inh,PRKX,12%
same,%Inh,PRP4,50%
same,%Inh,PYK2,4%
same,%Inh,QSK,0%
same,%Inh,RAF1,46%
same,%Inh,RET,0%
same,%Inh,RIOK1,40%
same,%Inh,RIOK2,0%
same,%Inh,RIOK3,46%
same,%Inh,RIPK1,25%
same,%Inh,RIPK2,10%
same,%Inh,RIPK4,0%
same,%Inh,RIPK5,0%
same,%Inh,ROCK1,0%
same,%Inh,ROCK2,0%
same,%Inh,ROS1,20%
same,%Inh,[1],51%
same,%Inh,[2],1%
same,%Inh,[3],32%
COc1ccc(-c2nc3n(c2-c2ccncc2)CCC3)cc1 [SKF-104493],%Inh,PRKR,0%
same,%Inh,PRKX,0%
same,%Inh,PRP4,13%
same,%Inh,PYK2,6%
same,%Inh,QSK; 1 µM,29% and 5%
same,%Inh,RAF1; 1 µM,0% and 15%
same,%Inh,RET; 1 µM,0% and 10%
same,%Inh,RIOK1; 1 µM,24% and 4%
same,%Inh,RIOK2; 1 µM,20% and 0%
same,%Inh,RIOK3; 1 µM,0% and 10%
same,%Inh,RIPK1; 1 µM,0% and 20%
same,%Inh,RIPK2; 1 µM,40% and 46%
same,%Inh,RIPK4; 1 µM,9% and 12%
same,%Inh,RIPK5; 1 µM,19% and 0%
same,%Inh,ROCK1; 1 µM,21% and 5%
same,%Inh,ROCK2; 1 µM,29% and 0%
same,%Inh,ROS1; 1 µM,10% and 28%
same,%Inh,[1]; 1 µM,7% and 0%
same,%Inh,[2]; 1 µM,2% and 0%
same,%Inh,[3],0%
CSc1ccc(NC2=C(c3ccccc3Cl)C(=O)NC2=O)cc1 [SB-342411],%Inh,PRKR,0%
same,%Inh,PRKX,0%
same,%Inh,PRP4,0%
same,%Inh,PYK2,0%
same,%Inh,QSK,8%
same,%Inh,RAF1,15%
same,%Inh,RET,14%
same,%Inh,RIOK1,16%
same,%Inh,RIOK2,0%
same,%Inh,RIOK3,0%
same,%Inh,RIPK1,0%
same,%Inh,RIPK2,32%
same,%Inh,RIPK4,6%
same,%Inh,RIPK5,0%
same,%Inh,ROCK1,0%
same,%Inh,ROCK2,0%
same,%Inh,ROS1,0%
same,%Inh,[1],0%
same,%Inh,[2],0%
same,%Inh,[3],5%
O=C(CCO)NCCn1ccc2ncnc(Nc3ccc(Oc4cccc(C(F)(F)F)c4)c(Cl)c3)c21,%Inh,PRKR,0%
same,%Inh,PRKX,0%
same,%Inh,PRP4,8%
same,%Inh,PYK2,0%
same,%Inh,QSK,0%
same,%Inh,RAF1,0%
same,%Inh,RET,0%
same,%Inh,RIOK1,0%
same,%Inh,RIOK2,0%
same,%Inh,RIOK3,0%
same,%Inh,RIPK1,0%
same,%Inh,RIPK2,7%
same,%Inh,RIPK4,0%
same,%Inh,RIPK5,0%
same,%Inh,ROCK1,0%
same,%Inh,ROCK2,0%
same,%Inh,ROS1,0%
same,%Inh,[1],18%
same,%Inh,[2],0%
same,%Inh,[3],3%
Cc1ccc(NC(=O)c2cccc(C#N)c2)cc1-c1ccc(C(=O)Nc2ccncc2)cc1 [GSK1398463],%Inh,PRKR,0%
same,%Inh,PRKX,14%
same,%Inh,PRP4,0%
same,%Inh,PYK2,1%
same,%Inh,QSK,3%
same,%Inh,RAF1,51%
same,%Inh,RET,7%
same,%Inh,RIOK1,21%
same,%Inh,RIOK2,0%
same,%Inh,RIOK3,0%
same,%Inh,RIPK1,2%
same,%Inh,RIPK2,3%
same,%Inh,RIPK4,38%
same,%Inh,RIPK5,8%
same,%Inh,ROCK1,22%
same,%Inh,ROCK2,0%
same,%Inh,ROS1,0%
same,%Inh,[1],9%
same,%Inh,[2],0%
same,%Inh,[3],26%
COc1ccc(NC(=O)c2ccc(-c3cc(-c4nnc(C)o4)ccc3C)cc2)cc1 [GW595885],%Inh,PRKR,0%
same,%Inh,PRKX,5%
same,%Inh,PRP4,18%
same,%Inh,PYK2,0%
same,%Inh,QSK,21%
same,%Inh,RAF1,6%
same,%Inh,RET,28%
same,%Inh,RIOK1,12%
same,%Inh,RIOK2,0%
same,%Inh,RIOK3,0%
same,%Inh,RIPK1,0%
same,%Inh,RIPK2,0%
same,%Inh,RIPK4,9%
same,%Inh,RIPK5,0%
same,%Inh,ROCK1,10%
same,%Inh,ROCK2,13%
same,%Inh,ROS1,0%
same,%Inh,[1],0%
same,%Inh,[2],0%
same,%Inh,[3],12%
